Source: PubChem
Myeloid diff MLP: induction of myeloid progenitor differentiation, primary screen, cell-based, flow cytometry, MLPCN library | calls only at 10 µM | AID 624256, 2012 | ER-HoxA9 myeloid progenitors, lysozyme-GFP differentiation | 360,000 compounds, 1% hits;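 active means normalized GFP-positive differentiation at or above the plate's own cutoff, the solvent-only control mean plus 3 SD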;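 further: cells exposed to compound for four days before flow analysis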
SKN-1 inh: suppressors of acrylamide-induced Pgst-4::GFP reporter in worms, primary screen, SKN-1 inhibitor project, whole organism, uHTS, GFP/RFP fluorescence ratio, strain VP596; C. elegans VP596 Pgst-4::GFP/RFP ratio, 24 h; inhibition, % at 21.8 µM; 360,000 compounds, 0.49% hits;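 active means interference check ratio from 0.5 to 1.5 plus GFP to RFP signal ratio inhibition reaching or exceeding a fixed threshold, cut at about 30% in these data, passing the limit was not always enough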
CHRM1 agonist: human M1 muscarinic receptor agonists, primary screen, Fluo-8 calcium fluorescence, CHO-K1 cells, HTS; CHO-K1 hM1, agonist mode; 0% DMSO, 100% acetylcholine EC100; 360,000 compounds, 0.33% hits; activation, % at 3 µM; Muscarinic acetylcholine receptor M1 (Homo sapiens), P11229;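 active means activation above the run's mean compound activation plus 3 SD, cut at about 16% in these data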;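 further: peak over basal fluorescence ratio within a 140 s kinetic read after compound addition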
Target sequence (P11229 whole entry, looked up): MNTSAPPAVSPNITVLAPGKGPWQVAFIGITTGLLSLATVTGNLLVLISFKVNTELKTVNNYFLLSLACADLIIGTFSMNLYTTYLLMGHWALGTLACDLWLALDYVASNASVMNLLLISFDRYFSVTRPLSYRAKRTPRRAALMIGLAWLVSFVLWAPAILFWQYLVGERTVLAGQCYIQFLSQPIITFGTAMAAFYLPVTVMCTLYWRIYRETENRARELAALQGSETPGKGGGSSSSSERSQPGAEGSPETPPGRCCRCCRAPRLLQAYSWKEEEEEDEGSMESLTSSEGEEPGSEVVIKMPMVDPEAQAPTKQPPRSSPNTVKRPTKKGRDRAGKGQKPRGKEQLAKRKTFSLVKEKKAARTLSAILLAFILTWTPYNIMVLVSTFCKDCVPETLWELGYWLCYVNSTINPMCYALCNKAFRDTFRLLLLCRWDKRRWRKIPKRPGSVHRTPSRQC
ATG4B inhibitor: ATG4B protease inhibitors, primary screen, biochemical, fluorescence, uHTS | Cysteine protease ATG4B (Homo sapiens), Q9Y4P1 | ATG4B cleavage of LC3-PLA2, NBD-HPC fluorescence, 1 h | inhibition, % at 8.33 µM | 340,000 compounds, 0.51% hits; in the data active means inhibition above about 40%
M1 antag: human M1 muscarinic receptor antagonists, primary screen, CHO-K1 cells, Fluo-8 calcium fluorescence, 1536-well; Muscarinic acetylcholine receptor M1 (Homo sapiens), P11229; CHO-K1 hM1, ACh EC80 antagonist; inhibition, % at 3 µM; 360,000 compounds, 1.3% hits; AID 588852, 2011;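 active means percent inhibition above its own plate's cutoff, namely the mean of that plate's compound wells plus 3 SD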;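 further: peak over basal fluorescence ratio during 140 s after agonist addition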
CHRM1 PAM: human M1 muscarinic receptor positive allosteric modulators, primary screen, CHO-K1 cells, Fluo-8 calcium fluorescence, 1536-well | 360,000 compounds, 0.088% hits | AID 588819, 2011 | Muscarinic acetylcholine receptor M1 (Homo sapiens), P11229 | CHO-K1 hM1, ACh EC20; 0% = ACh EC20, 100% = maximal ACh | activation, % at 3 µM; in the data active means activation above about 19%, passing the limit was not always enough
Myeloid diff CP1: inducers of myeloid progenitor differentiation, confirmation, cell-based, GFP/Mac1 flow cytometry, cherry pick 01. 2,300 compounds, 2% hits. shares compounds with Myeloid diff MLP. AID 651706, 2012. ER-HoxA9 myeloid progenitors, GFP/Mac1 double-positive flow. calls only;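 active means share of green or green-and-red cells above 9 and 9% in run 1 or 4 and 3% in run 2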
GFP autofluor: counter-screen for myeloid differentiation promoters: compound fluorescence | 2,300 compounds, 7.4% hits | shares compounds with Myeloid diff MLP | fluorescence response, % (no concentration beside the values) | ER-HoxA9 myeloid progenitors, no estrogen, GFP autofluorescence flow cytometry; vehicle wells 0%, positive control 100%;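 active means over 5% cells positive for green fluorescent reporter, or over 2% positive for both it and APC stain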
Large screens that a line does not name were inactive (follow-up assays come after a bar, where shown). Shown are actives, neighbours in structure and some others; about 3.5% of the full set was active somewhere.

O=C(NCC(c1cccnc1)N1CCN(c2ccc(F)cc2)CC1)Oc1ccccc1 (stereo not given)	none | Myeloid diff CP1 inactive | GFP autofluor inactive
CCc1ccc(-n2c(O)c(/C=N/N3CCCCC3c3cccnc3)c(=O)[nH]c2=O)cc1 (stereo not given)	none
CC(C)CCn1c(=O)c(C(=O)Nc2ccccc2S(N)(=O)=O)c(O)c2ccccc21	none | Myeloid diff CP1 inactive | GFP autofluor 8.6
COc1ccc(CN2CCN(C(=O)Cc3ccccc3)CC2)c(OC)c1	none
CCCCCn1c(=O)c(C(=O)Nc2ccccc2Cl)c(O)c2ccccc21	Myeloid diff MLP active | Myeloid diff CP1 inactive | GFP autofluor inactive
Cc1ccccc1C1=NCC(=O)N(CC(=O)NCc2ccco2)c2sc3c(c21)CCCC3	none | Myeloid diff CP1 inactive | GFP autofluor inactive
O=c1[nH]c(=S)[nH]c(O)c1/C=C1/C=c2ccccc2=N1	Myeloid diff MLP active | Myeloid diff CP1 inactive | GFP autofluor 16
C[N+]1(C)[C@@H]2CC(OC(=O)[C@H](CO)c3ccccc3)C[C@H]1[C@@H]1O[C@@H]12 (stereo not given in full)	none (no result: CHRM1 agonist, M1 antag, CHRM1 PAM)
C[N+]1(CC(COCc2ccccc2)OC(=O)Cc2ccccc2)CCOCC1 (stereo not given)	none
CCC(CC)NCc1c[nH]c2ccccc12	Myeloid diff MLP active | Myeloid diff CP1 inactive | GFP autofluor inactive
Cc1ccc(C(=O)Nc2ccc(Cl)cc2C(=O)c2ccccc2)cc1	none | Myeloid diff CP1 inactive | GFP autofluor 5.1
CCOP(=S)(OCC)Oc1cc(C)oc(=O)c1Cl	none
COC(=O)[C@@]1(C#N)[C@@H]2C=CC(C(C)=O)=CN2[C@@H](C(N)=O)[C@@H]1c1ccc(F)cc1	none
COC(=O)C1=C(c2ccc3ccccc3c2)C[C@@H]2CC[C@H]1N2C(=O)N1CCC(C)CC1	none
COc1ccc(S(=O)(=O)N2Cc3ccccc3-n3nncc3C2)cc1	none (no result: ATG4B inhibitor)
COc1ccc(CN2CCN(Cc3ccccc3)CC2)c(OC)c1	none | Myeloid diff CP1 inactive | GFP autofluor inactive
